Source: PubChem BioAssay (National Center for Advancing Translational Sciences (NCATS))
TDP1 cell noCPT: qHTS for Inhibitors of human tyrosyl-DNA phosphodiesterase 1 (TDP1): qHTS in cells in absence of CPT; DT40 Tdp1-/- hTDP1 cells, no CPT, ATP luminescence, 48 h; Potency, µM (series often up to 46.2 µM), hits mostly inhibitors; 15% of 420,000 active; AID 686978, 2013; note: nearly all actives have a fitted effect of over 55% in size
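No-CPT arm: Tdp1-/-;hTDP1 DT40 cells (400/well) plus compounds, incubated ≥48 hr at 37 °C. Readout CellTiter-Glo luminescence.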
PLK1 PBD block: qHTS for Inhibitors of PLK1-PDB (polo-like kinase 1 - polo-box domain): Primary Screen | Potency, µM, hits mostly inhibitors | Plk1 PBD binding of FITC phosphopeptide, fluorescence polarization | AID 720504, 2013 | 2.8% of 360,000 active | Serine/threonine-protein kinase PLK1 (Homo sapiens), P53350; note: series mostly up to about 57 µM; nearly all actives have a fitted effect of over 65% in size
Target sequence (P53350 whole entry, looked up, the tested form may be a part): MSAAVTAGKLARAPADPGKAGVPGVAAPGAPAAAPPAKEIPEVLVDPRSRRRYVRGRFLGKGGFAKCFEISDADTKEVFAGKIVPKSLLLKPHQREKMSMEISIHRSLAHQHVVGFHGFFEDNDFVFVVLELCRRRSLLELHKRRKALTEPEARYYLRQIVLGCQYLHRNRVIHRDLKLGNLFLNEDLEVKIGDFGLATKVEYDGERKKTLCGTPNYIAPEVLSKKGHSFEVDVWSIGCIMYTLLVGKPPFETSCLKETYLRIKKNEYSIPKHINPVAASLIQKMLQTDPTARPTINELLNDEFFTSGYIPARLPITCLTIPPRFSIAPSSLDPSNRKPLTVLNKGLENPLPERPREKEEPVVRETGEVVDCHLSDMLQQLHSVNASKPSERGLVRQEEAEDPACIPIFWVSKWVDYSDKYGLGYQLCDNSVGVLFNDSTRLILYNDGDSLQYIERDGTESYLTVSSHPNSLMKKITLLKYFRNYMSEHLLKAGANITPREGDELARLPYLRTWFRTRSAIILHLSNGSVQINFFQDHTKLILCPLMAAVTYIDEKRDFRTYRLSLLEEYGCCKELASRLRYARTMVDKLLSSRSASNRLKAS
TDP1 cell CPT: qHTS for Inhibitors of human tyrosyl-DNA phosphodiesterase 1 (TDP1): qHTS in cells in presence of CPT; chicken DT40 Tdp1-/-;hTDP1 cells + 20 nM CPT, ATP luminescence, 48 h; Potency, µM (top dose mostly 46.2 µM), hits mostly inhibitors; 12% of 420,000 active; AID 686979, 2013; note: nearly all actives have a fitted effect of over 55% in size
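Chicken DT40 Tdp1-/- cells complemented with human TDP1, 400 cells/well, exposed to compounds plus 20 nM camptothecin for at least 48 h at 37 C; viability read as ATP content by CellTiter-Glo luminescence.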
GCN5L2 inh: qHTS Assay for Inhibitors of GCN5L2; Potency, µM (doses to about 58.9 µM), usual class: inhibitors; Histone acetyltransferase KAT2A (Homo sapiens), Q92830; 0.21% of 390,000 active; GCN5L2 HAT assay, ThioGlo1 CoA-SH fluorescence
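Free CoA generated was detected with ThioGlo1 (50uM) fluorescence at Ex340nm/Em540nm, read immediately and after 20 min at room temperature. Enzyme, 20 nM in HEPES pH 7.5 buffer, saw compounds 15 min before adding 75uM H3(1-25) peptide and 70uM acetyl-CoA.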
TDP1 block: qHTS Assay for Inhibitors of Tyrosyl-DNA Phosphodiesterase (TDP1). recombinant TDP1, AlphaScreen DNA substrate cleavage. AID 485290, 2010. Tyrosyl-DNA phosphodiesterase 1 (Homo sapiens), Q9NUW8. 0.28% of 350,000 active. Potency, µM (highest dose often 130 µM), most hits filed as inhibitors; note: nearly all actives have a fitted effect of over 40% in size
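Here, a 5' biotin and 3' phosphotyrosine-FITC DNA oligonucleotide reports Tdp1 activity: intact substrate bridges AlphaScreen beads, while cleavage leaves a 3' phosphate and drops signal. All incubations at room temperature.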
VDR inhibitor: Inhibitors of the vitamin D receptor (VDR): qHTS. VDR-SRC2-3 peptide fluorescence polarization, 2 h. AID 504847, 2011. 0.93% of 400,000 active. Potency, µM, most hits filed as inhibitors. Vitamin D3 receptor (Homo sapiens), P11473
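Two reagent solutions held at 4 deg C in the dark were dispensed, compounds pinned at 23 nl, and the mixture incubated 2 h at room temperature. Read-out: fluorescence polarization of VDR–SRC2-3 peptide binding.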
A number is an active result; i = inactive; ? = inconclusive; nt = no result given; [ ] = another dose, or the depositor's remark. Rows were chosen to be rich in hits. Some 18% of all compounds tested hit in one or more screens of this group. Calls come from the whole dose curve; as a rule, active = well fitted curve in the direction sought with a large enough effect; inconclusive = small, poorly fitted or top-dose-only effect, or another doubt; inactive = no such curve, though single readings can be large; an effect the other way counts as inactive or inconclusive.

SMILES | TDP1 cell noCPT | PLK1 PBD block | TDP1 cell CPT | GCN5L2 inh | TDP1 block | VDR inhibitor
O[C@@H]1CCCN2CCc3c([nH]c4ccccc34)[C@H]12 | ? | i | 15µM | nt | nt | i
Cc1ccc(C)c(N2CCN(C(=O)C3CCCN(S(=O)(=O)c4cccc5nsnc45)C3)CC2)c1 (stereo not given) | 7.3µM | nt | 5.8µM | i | i | i
COC(=O)C1=C(c2cccc(OCc3ccccc3)c2)C[C@@H]2CC[C@H]1N2C(=O)NCCc1ccc(F)cc1 | 16.4µM | i | ? | i | i | i
C=CCN1CC[C@]23c4c5ccc(O)c4O[C@@H]2C(=O)CC[C@]3(O)[C@H]1C5 | i | nt | i | i[0.501 µM] | i | i
Cc1cc(C)cc(NC(=O)CSc2oc(-c3cccs3)nc2S(=O)(=O)c2ccc(Br)cc2)c1 | 6.5µM | nt | 5.8µM | i | i | i
Clc1c(Cl)c(Cl)c(Cl)c(Cl)c1Cl | nt | nt | nt | i | i | i
CC(N)Cc1cn(Cc2ccccc2)c2ccccc12 (stereo not given) | 21µM | i | ? | i | nt | i
O=C1NC(=O)C(=Cc2ccc3c(c2)OCO3)C(=O)N1 | nt | nt | nt | i | i | nt
CC(C)(C)c1ccc(OCC(=O)Nc2ccc(Cl)cc2C(=O)c2ccccc2)cc1 | i | nt | ? | i | i[12.3 µM] | i
Oc1cc2c(cc1O)[C@H]1c3ccccc3CNC1CC2 (stereo not given in full) | nt | nt | nt | nt | i | nt
CCN(CC)CCN=Cc1c(O)n(C2CCCCCC2)c(=O)[nH]c1=O | i | i | i | i | i | i
CCC(=O)OC1CCC2C3CCC4CC(=O)C=CC4(C)C3CCC12C (stereo not given) | 21µM | i | i | nt | nt | 50µM
CCCCCCCCn1sccc1=O | 1.2µM | 4.7µM | 0.73µM | ? | i | 3.5µM
COc1cc2c(c(OC)c1OC)-c1ccc(O)c(=O)cc1C(NC(C)=O)CC2 (stereo not given) | 0.065µM | i | 0.026µM | i | i | i
CCCC(C)C1(CC)C(=O)NC(=O)N=C1N (stereo not given) | i | ? | ? | i | i | i
NC(=O)CF | nt | nt | nt | i | i | i
CCOCCCNC(=O)c1c[nH]c2ccc(S(=O)(=O)N(C)c3ccc(Cl)cc3F)cc2c1=O | 16µM | nt | 23µM | i | i | i
CCCC(=O)Nc1ccc(N2CCN(CC)CC2)c(Cl)c1 | ? | i | i | i | i | i
O=C(NP(=O)(N1CC1)N1CC1)c1cc(I)ccc1I | 2.3µM | i | 1.5µM | nt | nt | i
COC1=CC(=O)O[C@H](/C=C/c2ccc3c(c2)OCO3)C1 | nt | nt | nt | i | i | i
O=C1NC(=O)C2(CCCc3ccc(N(CCCl)CCCl)cc32)N1 (stereo not given) | 0.18µM | i | 0.41µM | nt | nt | i
CO/C1=C\C(C)=C\[C@@H](C)[C@@H](O)[C@H](C)C/C(C)=C/C=C/[C@H](OC)[C@H]([C@@H](C)[C@@H](O)[C@H](C)[C@H]2C[C@@H](O)[C@H](C)[C@@H](C(C)C)O2)OC1=O | nt | nt | nt | i | i | i
CC(=O)O[C@H]1C(=O)[C@@]2(C)C([C@H](OC(=O)c3ccccc3)[C@]3(O)C[C@H](OC(=O)[C@H](O)[C@@H](NC(=O)Cc4ccccc4)c4ccccc4)C(C)=C1C3(C)C)[C@]1(OC(C)=O)CO[C@@H]1C[C@@H]2O (stereo not given in full) | 0.18µM | i | 0.18µM | i | nt | i
Cn1cc(C(=O)Cc2ccccc2)c2ccccc21 | ? | 27µM | 16µM | i | i | ?
COCCNC(=O)c1c(NC(=O)c2ccc(Br)o2)n(Cc2ccccc2)c2nc3ccccc3nc12 | ? | i | 18µM | ? | i | ?
SMILES | TDP1 cell noCPT | PLK1 PBD block | TDP1 cell CPT | GCN5L2 inh | TDP1 block | VDR inhibitor
CC(C)CC1C(=O)N(Cc2cn(CC3CCCCC3)nn2)CCS(=O)(=O)N1Cc1ccc(-c2ccc(F)nc2)cc1 (stereo not given) | 18µM | i | 21µM | nt | nt | nt
CC1CN1c1cc2c(c3c1ccn3C)C1CCC2C1 (stereo not given) | 8.2µM | i | 7.3µM | nt | nt | nt
Cc1oc(-c2cccc(Cl)c2)nc1CN1CCC(C(=O)NCCCN2CCN(c3cccc(Cl)c3)CC2)CC1 | 18µM | nt | 15µM | i | i | i
O=C1NC(=O)C(CCc2ccccn2)(Cc2ccc3c(c2)OCO3)C(=O)N1CCc1ccccc1 (stereo not given) | ? | i | ? | i | i | i
CCCCCCCCCC(=O)O[C@H]1CC[C@H]2[C@@H]3CCC4=CC(=O)CC[C@]4(C)[C@H]3CC[C@]12C | i | nt | i | i | i | i
CCCCn1c(=O)c(C(=O)Nc2nnc(C(C)C)s2)c(O)c2ccccc21 | nt | nt | nt | i | i | nt
CC(=O)C1CCC2C3CCC4CC(O)CCC4(C)C3CC(O)C12C (stereo not given) | i | nt | i | i | i | i
Cc1ncc(C[n+]2csc(CCOP(=O)(O)O)c2C)c(N)n1 | i | nt | i | i | i | i
CCOP(=O)(OCC)C(Cc1ccc(OC)c(OC)c1)N=C(c1ccccc1)c1ccccc1 (stereo not given) | ? | i | ? | nt | nt | nt
Cc1sc2c(c1C)C(c1ccc(C(C)(C)C)cc1)=NCC(=O)N2CC(=O)Nc1nccs1 | ? | i | ? | i | i | i
COc1cc(C(c2c(O)c3ccccc3oc2=O)c2c(C)n(C)n(-c3ccccc3)c2=O)ccc1OCC(=O)O (stereo not given) | i | nt | i | i | i | i
C[C@]12CCC(=O)C=C1CCc1ccc(O)cc12 | i | nt | i | i | i | i
O=C(O)c1[nH]c(=O)[nH]c(=O)c1F | 12µM | i | 12µM | i | i | i
CCOC(=O)C1CCN(/C=C2/C(=O)NC(=O)N(Cc3ccco3)C2=O)CC1 | i | ? | i | i | 39.8µM | i
O=C1NC(=O)c2c1c1c3ccccc3n3c1c1c2c2ccccc2n1C1CCC3O1 | nt | nt | nt | i | i | i
O=C(Oc1c(Br)cc(Br)c2cccnc12)N1CCCCC1 | ? | i | 23µM | i | i | i
C[C@@H]([C@@H](O)c1ccccc1)N(C)C(=O)Cc1ccccc1 | i | i | i | nt | nt | i
CC(C)(O)/C=C/C(=O)C(C)(O)C1C(O)CC2(C)C3CC=C4C(C=C(O)C(=O)C4(C)C)C3(C)C(=O)CC12C (stereo not given) | 0.016µM | i | 0.037µM | nt | nt | ?
O=C1NC(=O)C(=Cc2ccc(-c3ccc(Cl)cc3)o2)C(=O)N1 | 8.2µM | 0.67µM | 5.8µM | i | nt | ?
C[C@]12CC[C@H]3[C@@H](CCC4=CC(=O)CC[C@@H]43)[C@@H]1CC[C@@H]2OC(=O)CCc1ccccc1 | i | nt | i | nt | nt | nt
COc1ccc(CNC(C)Cc2cccs2)cc1 (stereo not given) | i | i | i | i | i | i
CCOC(=O)[C@]12Cc3cc(C)ccc3[C@H]1N(Cc1ccccc1)C(=O)c1cc(OC)ccc12 | 21µM | ? | ? | nt | nt | nt
CCON=O | ? | nt | 0.094µM | i | nt | i
Cc1ccc(-n2c(C)cc(/C=C3/C(=O)NC(=O)N(C)C3=O)c2C)cc1 | i | i | i | i | i | i
CNC(C)C#Cc1ccc2oc3cc(C)c(C)cc3c(=O)c2c1 (stereo not given) | 15µM | i | ? | nt | nt | i
